From PubChem
Hits are enriched below; roughly 1.8% of the tested compounds scored in any of these assays.
EP2 antag = human EP2 receptor antagonists, primary screen, TR-FRET cAMP, C6 glioma cells. 260,000 tested, 0.52% active. AID 1422, 2008. C6 glioma cells expressing human EP2; cells stimulated with saturating PGE2. inhibition, % at 25 µM. Prostaglandin E2 receptor EP2 subtype (Homo sapiens), P43116;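 active = percent inhibition above 40 after rounding to a whole number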;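 note: rat C6 glioma host cells with rolipram phosphodiesterase inhibitor present; the protocol text gives 20 µM as final concentration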
Target sequence (P43116 whole entry, looked up): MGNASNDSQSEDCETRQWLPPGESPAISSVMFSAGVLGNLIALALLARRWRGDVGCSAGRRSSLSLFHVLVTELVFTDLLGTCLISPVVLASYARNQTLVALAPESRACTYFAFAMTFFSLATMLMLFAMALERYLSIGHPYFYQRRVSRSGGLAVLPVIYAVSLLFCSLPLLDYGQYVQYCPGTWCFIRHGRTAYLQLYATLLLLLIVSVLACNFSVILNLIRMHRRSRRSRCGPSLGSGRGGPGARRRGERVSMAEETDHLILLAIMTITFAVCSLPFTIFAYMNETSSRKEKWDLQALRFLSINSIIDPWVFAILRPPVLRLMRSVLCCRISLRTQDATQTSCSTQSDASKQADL
eIF4E 4G PPI = eIF4E–eIF4G protein interaction inhibitors, primary screen, biochemical, uHTS, TR-FRET, eIF4GI fragment; TR-FRET eIF4E-eIF4GI(517-606) binding, 2 h; inhibition, % at 21.7 µM; 220,000 tested, 0.37% active; AID 782, 2007;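 active = inhibition above about 30%, limit read from the data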;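 note: 0% = full FRET control wells and 100% = background wells lacking eIF4GI fragment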
EP2 modulator = EP2 receptor modulators, cAMP readout, primary screen, cell-based, HTRF cAMP, PGE2 stimulation. Prostaglandin E2 receptor EP2 subtype (Homo sapiens), P43116. EP2-expressing cells, cAMP HTRF FRET, PGE2 co-stimulation. induction, % at 25 µM. 260,000 tested, 0.83% active. AID 940, 2007;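 active = compounds whose cAMP rise, as percent of the full-agonist control response, exceeds 60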;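 note: rat C6 glioma line stably carrying human EP2 under a CMV promoter; the protocol text gives 20 µM as final concentration; 100% = response of wells given 1 µM PGE2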
PERK inh = block of dimerizer-induced PERK translation repression, primary screen, PERK inhibitor project, CHO PERK-DD cells, SEAP luminescence, HTS; CHO PERK-DD fusion, SEAP luminescence translation reporter; inhibition, % at 5.6 µM; 220,000 tested, 0.17% active;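 active = inhibition above the mean inhibition of all tested compounds plus 3 SD, set separately per screening campaign, cut at about 2.9% in these data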;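 note: PERK kinase domain activated by AP20187 dimerizer at 100 nM; 0% = DMSO with dimerizer and 100% = rapamycin at 8.4 µM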
The depositor's hits bear a star; ! = a repeat was not active; [ ] = remark or other dose.

`Cc1ccc(Cl)cc1NC(C#N)c1ccccc1` (centres undefined) gave EP2 antag 11.2, eIF4E 4G PPI 3.8, EP2 modulator 62.9* and PERK inh 0.9.
For CCOc1ccc2[nH]c(=O)c(CN(Cc3cccnc3)C(=O)c3ccccc3Cl)cc2c1 the results were EP2 antag 72.3* and EP2 modulator -15.8.
`CC1CC2=C(C(=O)O1)C(c1ccccc1)Nc1ccccc1N2` (centres undefined) gave EP2 antag 3.4, eIF4E 4G PPI 0.4, EP2 modulator -14.5 and PERK inh 0.4.
Screening N#Cc1c(NC(=S)NC(=O)c2ccc(Br)cc2)sc2c1CCCC2 returned EP2 antag 11.1 and EP2 modulator -71.7.
Cc1cccc2cc(CN(Cc3cccs3)C(c3nnnn3Cc3ccccc3)C(C)C)c(=O)[nH]c12 (centres undefined) was read as EP2 antag 8.6 and EP2 modulator -27.1.
CC(O)c1nc2cc3ccccc3cc2[nH]1 (centres undefined) was read as EP2 antag 9.6 and EP2 modulator -54.5.
`CC(C)(C)OC(=O)N1CCC(c2cc(=O)n3[nH]cc(C(=O)NC4CCCC4)c3n2)CC1` gave EP2 antag 10.8, eIF4E 4G PPI -1.6, EP2 modulator -4.6 and PERK inh 3.2*.
Cc1ccc(C2C(C#N)=C(N)Oc3n[nH]c(-c4cccs4)c32)s1 (centres undefined) was read as EP2 antag 43.5*!, eIF4E 4G PPI 1.3, EP2 modulator 2.2 and PERK inh 0.7.
Screening COc1ccc(-c2cc(C(F)(F)F)nc(SCC(=O)Nc3ccc(C)cc3)n2)cc1OC returned EP2 antag 14.1 and EP2 modulator 23.6.
`COc1ccccc1NC(=O)C1CCCCC1` gave eIF4E 4G PPI 1.5, EP2 modulator 12.0 and PERK inh 0.7.
Screening COc1ccccc1C1(O)CCCN(C(=O)COc2ccc3nsnc3c2)C1 (centres undefined) returned EP2 antag 55.1* and EP2 modulator -60.2.
`CCOC(=O)c1c(NC(=O)Cn2c(C)nc3ccccc32)sc2c1CCC2` gave EP2 antag 12.1, eIF4E 4G PPI -7.0, EP2 modulator 42.6 and PERK inh 0.8.
For CN(C)CCCN1c2ccccc2Sc2ccc3ccccc3c21 the results were EP2 antag 12.4 and EP2 modulator -17.0.
Cc1cc(C)cc(OCC(=O)Nc2sc(C)c(C)c2C(N)=O)c1 was read as EP2 antag 4.5 and EP2 modulator -61.9.
Screening CC(C(=O)Nc1ccccc1Oc1ccccc1)c1ccccc1 (centres undefined) returned EP2 antag 5.6, eIF4E 4G PPI 3.9, EP2 modulator 64.3* and PERK inh 0.0.
For c1ccc(-c2csc3ncnc(N4CCOCC4)c23)cc1 the results were EP2 antag 8.4, eIF4E 4G PPI -0.6, EP2 modulator -19.4 and PERK inh -0.7.
For O=C(O)[C@@H](Br)[C@@H](Br)c1ccccc1[N+](=O)[O-] the results were EP2 antag 40.9* and EP2 modulator 29.0.
For COCCn1c(=NC(=O)C2COc3ccccc3O2)sc2cc(S(N)(=O)=O)ccc21 (centres undefined) the results were EP2 antag 58.4*, eIF4E 4G PPI 13.9, EP2 modulator -50.6 and PERK inh -1.0.
`CCS(=O)(=O)c1cc([N+](=O)[O-])c(Br)s1` gave EP2 antag 74.2* and EP2 modulator -118.7.
`CC(C)C(=O)Nc1ccc2c(c1)nc(CCN1CCN(C)CC1)n2C` gave EP2 antag 3.7, eIF4E 4G PPI -1.0, EP2 modulator 8.1 and PERK inh 3.6*.
`CCOC(=O)c1c(NC(=O)CSc2nnnn2C)sc(C)c1C` gave EP2 antag 7.5, eIF4E 4G PPI 3.9, EP2 modulator 23.7 and PERK inh -1.8.
`CN(Cc1ccccc1)C(=S)Nc1cccnc1` gave EP2 antag 3.2, eIF4E 4G PPI 3.8, EP2 modulator -12.9 and PERK inh 1.3.
Screening C#CCOc1nc(C)cc(C)c1S(=O)(=O)c1ccccc1C returned EP2 antag 2.7, eIF4E 4G PPI 3.1, EP2 modulator 57.4 and PERK inh 0.7.
Cc1ncsc1C(=O)NCCN1CCC(O)(c2ccc(F)cc2)CC1 was read as EP2 antag 7.6 and EP2 modulator 1.8.
COc1cc(/C=N/NC(=O)C2COc3ccccc3O2)ccc1O (centres undefined) was read as EP2 antag 10.7, eIF4E 4G PPI 1.6, EP2 modulator -39.1 and PERK inh 0.9.
Cc1ncc([N+](=O)[O-])cc1C(=O)NN was read as EP2 antag 13.9 and EP2 modulator 17.2.
`Cc1ccc(C)c2[nH]c(=O)c(CN(C(=S)NCc3ccccc3)C3CCCCC3)cc12` gave EP2 antag 23.2 and EP2 modulator 63.9*.
Screening COc1ccccc1N1C(=O)CC2(CCCC2)CC1=O returned EP2 antag 6.1 and EP2 modulator 20.4.
Screening CN(C)CCCNc1cc(C(C)(C)C)nc2c(-c3ccc(Cl)cc3)cnn12 returned EP2 antag 5.9, eIF4E 4G PPI 35.9*, EP2 modulator -16.0 and PERK inh 0.6.
`C[C@@]12CC[C@@H]3[C@H](CCC4=CC(=O)CC[C@]43C)[C@H]1CC[C@H]2C(=O)Cn1cnc2c(=S)nc[nH]c21` gave EP2 antag 40.8* and EP2 modulator 11.2.
COc1ccc2[nH]c(CN3CCC(O)(c4ccc(C)cc4)CC3)c(C)c2c1 was read as EP2 antag 5.9 and EP2 modulator -92.0.
`O=C(CSc1nnc2n(Cc3ccccc3F)c3ccccc3n12)Nc1c[nH]c(=O)[nH]c1=O` gave EP2 antag 4.9 and EP2 modulator -6.1.
N/C(=N/O)c1cn([C@H]2O[C@@H](CO)[C@H](O)[C@H]2O)c2ncnc(NO)c12 was read as EP2 antag 47.0* and EP2 modulator 24.5.
Screening O=C(O)CCC(=O)c1ccc2ccc3cccc4ccc1c2c34 returned EP2 antag 53.2*!, eIF4E 4G PPI 4.0, EP2 modulator -23.1 and PERK inh 0.8.
`Cc1cccc(-n2c(O)c(C=Nc3ccccc3-c3n[nH]c(=S)[nH]c3=O)c3ccccc3c2=O)n1` gave EP2 antag 6.6, eIF4E 4G PPI 49.8*, EP2 modulator -16.4 and PERK inh 0.3.
Screening Oc1ccc(-c2csc(-c3ccccc3)n2)c(O)c1 returned EP2 antag 48.4* and EP2 modulator -141.7.
Screening CN(C)S(=O)(=O)c1ccc(-c2csc(N/N=C/c3ccc(O)cc3)n2)cc1 returned EP2 antag 103.8*, eIF4E 4G PPI -4.2, EP2 modulator -55.8 and PERK inh -1.3.
Cc1cccc(C(=O)NC(C)C(c2cccs2)N2CCOCC2)c1 (centres undefined) was read as EP2 antag 4.5, eIF4E 4G PPI 96.8*, EP2 modulator 20.2 and PERK inh -2.0.
